Measurements taken from the supplement of paper PMC3334620.
Whole data set: some 33,000 sequences, median “E-score (-0.5 to 0.5)” near -0.0059, cut for the highest 2% near 0.26. What follows is part of a selection rich in the highest values, with near analogues and random picks from the rest.

What follows are sequences tested against T1, Cin5 (UniProt P40917) (assay: PBM E-score (8-mer binding enrichment) (E-score (-0.5 to 0.5)); higher = stronger / more preferred TF binding). Conditions: protein concentration: 100 nM; construct: GST-full length.
T1 sequence: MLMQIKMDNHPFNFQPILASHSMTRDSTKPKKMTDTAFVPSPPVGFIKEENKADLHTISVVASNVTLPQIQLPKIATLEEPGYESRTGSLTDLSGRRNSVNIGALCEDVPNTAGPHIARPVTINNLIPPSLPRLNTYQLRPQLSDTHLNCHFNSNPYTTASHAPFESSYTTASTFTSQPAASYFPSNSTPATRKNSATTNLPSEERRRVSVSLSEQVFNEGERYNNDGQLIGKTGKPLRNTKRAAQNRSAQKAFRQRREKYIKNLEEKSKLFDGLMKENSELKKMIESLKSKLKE
Method in brief: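 Masliner-normalised scans of fluorescent anti-GST signal were the basis for scoring. That signal came from GST-tagged yeast transcription factors applied at about 100-200 nM to double-stranded universal all-10-mer Agilent arrays on fresh or once-stripped slides. Each ungapped eight-base word, pooled with its reverse complement, received an E-score from the Universal PBM Analysis Suite.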
ATTGAGTC was tested, and the “PBM E-score” value was 0.103. CAGAGTAA was tested, and the “PBM E-score” value was -0.0253. In the case of CGTAATTC, the “PBM E-score” value is reported as 0.228. TGATTAAA was tested, and the “PBM E-score” value was 0.0915. For TCGATGCA, the “PBM E-score” value was 0.152. With AAATATAA the “PBM E-score” value was 0.203. In the case of CATGCACA, the “PBM E-score” value is reported as 0.156. With CACCAGCG the “PBM E-score” value was -0.0689. For GTATGAGA, the “PBM E-score” value was 0.144. For CATGTTGC, the “PBM E-score” value was -0.00801. GATTAGTA was tested, and the “PBM E-score” value was 0.254. For ATTTGATA, the “PBM E-score” value was 0.319. In the case of TAAGAACA, the “PBM E-score” value is reported as 0.29. With ATAGATAA the “PBM E-score” value was 0.267. For TGGCCTAA, the “PBM E-score” value was -0.0968. CATGGGGA was tested, and the “PBM E-score” value was -0.0804. AATTAGTC was tested, and the “PBM E-score” value was 0.26. With ATCGGAAA the “PBM E-score” value was 0.0538. In the case of GCATAATA, the “PBM E-score” value is reported as 0.235. CTTAGTGA was tested, and the “PBM E-score” value was 0.0718. GTCATTAA was tested, and the “PBM E-score” value was 0.279. For CGCGCTTA, the “PBM E-score” value was 0.297. TACCGGTA was tested, and the “PBM E-score” value was 0.0137. For TATAATAA, the “PBM E-score” value was 0.241. With ATTACTTA the “PBM E-score” value was 0.411. For CCTTATCA, the “PBM E-score” value was 0.0994. ACAAATTG was tested, and the “PBM E-score” value was 0.248. In the case of GACTTGAC, the “PBM E-score” value is reported as -0.208. With AGCTTCGG the “PBM E-score” value was -0.187. For AATCACCG, the “PBM E-score” value was 0.0462. ATGCTATC was tested, and the “PBM E-score” value was -0.00354. For CTACGAAA, the “PBM E-score” value was -0.0568. CAATGAAA was tested, and the “PBM E-score” value was 0.0978. For CTCTAAGC, the “PBM E-score” value was 0.0569. For AGTCTTAT, the “PBM E-score” value was 0.158. TGCCCTAA was tested, and the “PBM E-score” value was -0.0446. TAAAAACA was tested, and the “PBM E-score” value was 0.174. For ACCATTCA, the “PBM E-score” value was 0.0437. For CAGGAAGA, the “PBM E-score” value was -0.0593. For ATTGTCTA, the “PBM E-score” value was 0.273. For CCCGGAGG, the “PBM E-score” value was -0.377. For AAAATATC, the “PBM E-score” value was 0.189. CAATGGTA was tested, and the “PBM E-score” value was 0.101. AACAGACA was tested, and the “PBM E-score” value was 0.32. CTTGCTTA was tested, and the “PBM E-score” value was 0.229. For AAGAAGAA, the “PBM E-score” value was 0.0684. With CATGTTGA the “PBM E-score” value was 0.293. With GAAAGAAA the “PBM E-score” value was 0.283. With ATAGTTGA the “PBM E-score” value was 0.121. With GCCGCTAC the “PBM E-score” value was -0.0553. With TCGCAAAA the “PBM E-score” value was 0.156. With ATATAACC the “PBM E-score” value was 0.188. In the case of AACGCGCT, the “PBM E-score” value is reported as -0.0706. With ATATTTTC the “PBM E-score” value was 0.31. For GATGACAA, the “PBM E-score” value was 0.27. For ATACGCAA, the “PBM E-score” value was 0.217. ATGATAAG was tested, and the “PBM E-score” value was 0.204. For AACAAGTT, the “PBM E-score” value was 0.0368. With AGCCAAAA the “PBM E-score” value was 0.0959. ATTATGTG was tested, and the “PBM E-score” value was 0.345. In the case of GCGAATTA, the “PBM E-score” value is reported as 0.266. CAGACTAG was tested, and the “PBM E-score” value was -0.237. GAGCCGGA was tested, and the “PBM E-score” value was -0.178. In the case of ATTAATTG, the “PBM E-score” value is reported as 0.193. In the case of AAGGGGAG, the “PBM E-score” value is reported as -0.252. In the case of GATAGATA, the “PBM E-score” value is reported as 0.0426. With AAGTAACA the “PBM E-score” value was 0.316. In the case of AAATAATC, the “PBM E-score” value is reported as 0.17. ATACGTAC was tested, and the “PBM E-score” value was -0.0222. TTAACTAA was tested, and the “PBM E-score” value was 0.343. With ATCACTGC the “PBM E-score” value was 0.0947. In the case of GGCATCTA, the “PBM E-score” value is reported as -0.0103. For ACAAGACT, the “PBM E-score” value was -0.039. For ATAATACG, the “PBM E-score” value was 0.213. AGGAATGA was tested, and the “PBM E-score” value was 0.0586. With ATAATCTA the “PBM E-score” value was 0.242. With ATAAGCAT the “PBM E-score” value was 0.118. AACCAATA was tested, and the “PBM E-score” value was 0.214. With ACCACGAT the “PBM E-score” value was 0.161. In the case of GCCTGATA, the “PBM E-score” value is reported as -0.0274. In the case of CTCAAACA, the “PBM E-score” value is reported as 0.0626. For ATTACCTA, the “PBM E-score” value was 0.349. In the case of CCTCACAG, the “PBM E-score” value is reported as 0.0094. With CCGATTAA the “PBM E-score” value was 0.117. In the case of ACGAAGAG, the “PBM E-score” value is reported as -0.0165. With ACAACTTG the “PBM E-score” value was 0.0528. In the case of GTGCAGGA, the “PBM E-score” value is reported as -0.0289.
